# According to the supplement of paper PMC6555819:
# Tested on: VDR:RXRa (NR concentration 270 nM, RXRa partner concentration 90 nM)
# Assay: PBM binding z-score (relative to random genomic background probes); higher = stronger binding; sequences stand for … in GC…GCGATTGACAGCGTAGAATGAAGG
# Method: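 Protein-binding microarray (Agilent 4x180K custom design, double-stranded 60-nt probes: 5' GC cap, 34-nt variable region, 24-nt constant primer region; full probe sequence given). Purified or IVT nuclear receptor:RXRα heterodimers (3:1 NR:RXRα, mostly 270:90 nM) or homodimers were incubated for 1 h in PBS with 2% milk and no ligand, then detected with Alexa488 antibodies. Fluorescence from o1-orientation probes (~5 replicates averaged) was converted to z-scores against 500 random hg19 background probes. Variable regions are seed direct-repeat (DR0–DR5) sites, all their single-nucleotide variants and half-site ablations.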
row,Sequence,PBM binding z-score
1,CCTTACTGGTCACTCCAGGTTATAGCATCGGAGT,0.952
2,TCATATAGGTAATACACGTGAAAGTCGGCATCTA,1.01
3,CTCGAAAGCTCGGTTGAGGTGAGTATACGGATAA,-0.326
4,GCATATAGGTAATACAATGTGAAAGTCCGATTGT,-0.0597
5,CCTACTGGGCCATTCAGCGGTCATTGATCATATG,-0.109
6,GCTAGCAGGACATTTGGGTCACTCAATGACGGGC,0.429
7,TCTATTTGTTGAAGGGCAACCGACGAGTCCGTTT,1.19
8,CCTACTGGCCCAAAAAGGTCATTGATGCCGATAA,4.47
9,CCGTCTGGGGCAAAGGTTACCATACTCAGTACGA,1.55
10,ATCTGTAGGTAAAAGTTCAGTGAATCCCGAGGAT,1.27
11,GCTAGTTGGTCAGTAAACGGTCACACACCGGTCG,-0.0437
12,GGAACGAGGGCAAGTTGATAGCCGAGTTTGATGG,1.04
13,CCGACTGGGGCATAAGGGTACCATAAGCCAGCCC,-0.316
14,ACTAGCAGGCCAAGTTTGGGTCATTCAAACAAAG,1.07
15,CCTTACAGGTCACTCCAGGTTATAGCATCGGAGT,4.12
16,TCGAGTAGGTTAGTCGGGACATTCAGCCAACATA,1.19
17,ACTAGCAGGCCAAGGGTCGCTCAAGATTAGTCCG,0.00609
18,GCGACTGGGGCATCAGCAGGTTTCCATAACTTAA,-0.402
19,TCTTGTAGATCAACAGAAGGTTAAGAAAGATCGA,0.765
20,CCTATTAGTTGACTATAAGGGCAACCGAAGCTCG,0.181

row,Sequence,PBM binding z-score
1,ATCTAAAGGTCGAGGTGAGTATAGAGAAAGGGAA,3.08
2,CCTGCTGGGCCAAAAAGGTCATTGATGCCGATAA,4.84
3,TTACCAAGGTGAAGGTGGTTGATCCCTCTGTAGA,0.0919
4,ACAGACAGGTGAGTGAAGGTAAATCAGCTGGACG,-0.406
5,CCTACTGGGCCATCCAGAGGTCATTGATCATATG,4.12
6,TCTTGTAGATCAACAGGAGGCTAAGAAAGATCGA,-0.0159
7,GCGACTGGGGCAAAGCAGGTCACCATAAGGTTGG,2.52
8,CAAACTAGGTCACAGAGGTCAAGGTCCGTGCGTA,7.73
9,CGAACTAGGTCAAGGACAATGAATCTCCGCACGC,1.49
10,TGTCAAAGTTAAAAGGTAACGTAAGTATCCACAC,0.375
11,CGTCCAAGGTCAAGGTCAGTGGAAGAGACTCGAA,4.89
12,ACTTGCAGGCCAAGTTTGGGTCACTCAAACAAAG,0.755
13,TTACCAAGGTGAAGGTCGATGATCCCTCTGTAGA,0.54
14,TCTGCTAGGTCAGTGGGTCAGCTAACGAGCTGCC,1.5
15,TATACATGGTCAAAGGCCAGAGTACGAATGTCGA,0.445
16,CCTGCTAGGTCATGGTCAGCTTATCTACAGTATG,1.54
17,ACTATTAGTTGAGACGAGGGCAAGCGATAGGTTG,0.29
18,CGTCCAAGGTCGATGCTAGGTCAGTGAAAGCATT,2.26
19,AGAATGATGTTATTAAGATCAGGGAATTGCGGTC,0.0323
20,CCTACTGGGCCATCAGGTAATTGATATCAACGTT,-0.176
